The text below walks through data of PubChem BioAssay (NCATS).

A short description of experiment [1]: qHTS Assay for Identifying Gametocytocidal Compounds (AID 743244; active = well fitted curve in the direction sought with a large enough effect; an effect the other way counts as inactive or inconclusive; note: potency is the fitted concentration of half-maximal effect;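 for max response: % is set by controls: 0 for no effect and ±100 for the full control effect; actives lower the fluorescent signal which means gametocytes are killed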). To be noted: P. falciparum 3D7 stage III-V gametocytes, alamarBlue, 72 h; max response: stronger effect = lower value. In short, it runs like this: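 Viability read-out was resazurin reduction (alamarBlue, 24 h) measured at Ex 525/Em 598 nm. Beforehand, late-stage (III-V) 3D7 P. falciparum gametocytes at 20,000 cells/well were incubated with compound 72 h at 37C under 5% CO2.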
In general terms: In qHTS, concentration-response curves come from the screen itself.

Experiment [2] is described as follows: qHTS profiling for inhibitors of Plasmodium falciparum (3D7) proliferation (AID 743322).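 Note: infected erythrocytes exposed to compound for 72 h before lysis; 100% = DMSO vehicle wells and 0% = 0.29 µM artemisinin.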 The settings on record: P. falciparum 3D7 proliferation; at 28.7 µM (top of the series). The method, boiled down: (§1)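 Parasite DNA was quantified by SYBR Green I fluorescence (ex 485, em 535 nm) after overnight lysis in saponin/Triton buffer at room temperature. Cultures at 0.3% parasitemia and 2.5% hematocrit were first exposed to compound for 72 h at 37 C; signals were normalised to artemisinin (0.29 uM) and vehicle wells.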

A short description of experiment [3]: qHTS profiling for inhibitors of Plasmodium falciparum (DD2) proliferation (AID 743323). To be noted: lower = more inhibition; at 28.7 µM (top of the series). The method, boiled down:
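P. falciparum Dd2-infected erythrocytes (0.3% parasitemia, 2.5% hematocrit) exposed 72 h at 37 C, 5% CO2. Lysis with SYBR Green, overnight at room temperature, fluorescence 485/535 nm; normalized to 0.29 uM artemisinin and DMSO.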

Experiment [4] in a line: qHTS profiling for inhibitors of Plasmodium falciparum (HB3) proliferation (AID 743324; active = well fitted curve in the direction sought with a large enough effect; an effect the other way counts as inactive or inconclusive;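 note: 100% = DMSO vehicle wells and 0% = artemisinin-treated control wells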). The settings on record: Plasmodium falciparum HB3 blood-stage proliferation; at 28.7 µM (top of the series). In short, it runs like this:
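SYBR Green fluorescence (485 ex/535 em) of lysed cultures, incubated overnight at room temperature in the dark, quantifies parasite DNA. Infected erythrocytes at 0.3% parasitemia and 2.5% hematocrit were exposed 72 h; values normalized to DMSO and 0.29 uM artemisinin controls.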

Experiment [5] can be described thus: qHTS profiling of the MIPE4 collection as inhibitors of Plasmodium falciparum (3D7) proliferation (AID 743344).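 Note: scaled between DMSO vehicle wells and 0.29 µM artemisinin as full inhibition.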 To be noted: P. falciparum 3D7 in erythrocytes, SYBR Green DNA fluorescence, 72 h; at 28.5 µM (top of the series) unless noted. The method, boiled down: as §1
Experiment [6] can be described thus: qHTS profiling of the MIPE4 collection as inhibitors of Plasmodium falciparum (DD2) proliferation (AID 743345). To be noted: P. falciparum Dd2 in erythrocytes, SYBR Green DNA, 72 h; at 28.5 µM (top of the series) unless noted. The method, boiled down:
as §1

Experiment [7] is described as follows: qHTS profiling of the MIPE4 collection as inhibitors of Plasmodium falciparum (DD2) proliferation (Rep 2) (AID 743346). To be noted: P. falciparum Dd2 in erythrocytes, SYBR Green DNA, 72 h; at 28.5 µM (top of the series) unless noted. The method, boiled down:
as §1

The nature of experiment [8]: qHTS profiling of the MIPE4 collection as inhibitors of Plasmodium falciparum (HB3) proliferation (AID 743347).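 Note: plate controls were DMSO vehicle wells for no effect and artemisinin wells for full effect.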 To be noted: P. falciparum HB3 in erythrocytes, SYBR Green DNA, 72 h; at 28.5 µM (top of the series) unless noted. The method, boiled down:
as §1

Experiment [9] in a line: qHTS assay for cell viability of HEK293 cells (AID 743288; active = well fitted curve in the direction sought with a large enough effect; an effect the other way counts as inactive or inconclusive; note: % is set by controls: 0 for no effect and ±100 for the full control effect; nearly all actives have a fitted effect of over 50% in size). The settings on record: ATP luminescence (CellTiter-Glo), 18 h, stronger effect = lower value. In short, it runs like this:
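Steps: plate 2,000 parental HEK293 cells per well; incubate ≥5 h, 37 C; add compounds in DMSO; incubate 18 h, 37 C; add CellTiter-Glo; wait 30 min at room temperature; read luminescence.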

The structures appear in SMILES notation. Inconclusive results are not listed. Activity calls are given as the source filed them. Unless noted, the rule behind the calls is not given here.

Take `N#Cc1ccc(COC[C@H]2O[C@@H](n3c(NCc4ccc(Cl)c(Cl)c4)nc4c(N)ncnc43)[C@@H](O)[C@@H]2O)cc1`: in [1], the max response was -16.6% (inactive). Further, the remaining parasite growth % (stronger effect = lower value) in experiment [2] was determined as 37.7%. Besides, the activity, percent of control in experiment [3] was 23.4%. Further, the remaining proliferation (% of control), lower = more inhibition in experiment [4] turned out to be 21.1%. The compound also yielded a parasite growth, % of DMSO control in experiment [5] of 20.4%. The parasite growth remaining, % of DMSO control (lower = more inhibition) in [6] is 48.6%. In experiment [7], this compound showed a parasite growth, % of control (lower = inhibition) of 23.2%. Besides, the growth, % of control in experiment [8] stood at 23.2%.
`CS(=O)(=O)N1CCc2c(-c3cnc(N)nc3)nc(N3CCOCC3)nc21`: the parasite growth, % of DMSO control in experiment [5] was found to be 5.02%.
Consider `COC(=O)C1C2CC3c4[nH]c5cc(OC)ccc5c4CCN3CC2CC(OC(=O)c2cc(OC)c(OC)c(OC)c2)C1OC` (stereo not given), for which the Potency in experiment [1] was 42.9 µM (active). This compound also registered a remaining parasite growth % (stronger effect = lower value) in experiment [2] of 1.2%. In experiment [3], the activity, percent of control was 9.89%. Further, the remaining proliferation (% of control), lower = more inhibition in [4] stood at 2.79%. This compound returned a parasite growth, % of DMSO control in experiment [5] of 10.2%. In experiment [6], this compound returned a parasite growth remaining, % of DMSO control (lower = more inhibition) of 39.3%. For the same compound, the parasite growth, % of control (lower = inhibition) in experiment [7] was 20%. In experiment [8], the growth, % of control was 9.05%.
In experiment [5], `COc1ccc(C=Cc2cc(OC)c(OC)c(OC)c2)cc1NC(=O)[C@H](N)CO` returned a parasite growth, % of DMSO control of 75.4%. The parasite growth remaining, % of DMSO control (lower = more inhibition) in experiment [6] was found to be 75.1%.
`COc1cc(C)c(Sc2cnc(NC(=O)c3ccc(CNC(C)C(C)(C)C)cc3)s2)cc1C(=O)N1CCN(C(C)=O)CC1` (stereo not given) showed a remaining parasite growth % (stronger effect = lower value) in experiment [2] of 8.84%. Besides, the activity, percent of control in [3] was 8.81%. The remaining proliferation (% of control), lower = more inhibition in [4] was determined as 4.6%. In addition, the parasite growth, % of DMSO control in experiment [5] stood at 7.09%. Moreover, in [6], the parasite growth remaining, % of DMSO control (lower = more inhibition) is 11%. For the same compound, the parasite growth, % of control (lower = inhibition) in experiment [7] came out at 17.2%. The same compound gave a growth, % of control in experiment [8] of 4.86%.
Take `Cc1ccccc1C(=O)Nc1ccc(C(=O)N2CCCC(O)c3cc(Cl)ccc32)c(C)c1` (stereo not given): the max response in experiment [1] was 1.39% (inactive). In addition, the parasite growth remaining, % of DMSO control (lower = more inhibition) in [6] was 75.6%. The compound further registered a parasite growth, % of control (lower = inhibition) in experiment [7] of 46%. Besides, in experiment [8], the growth, % of control was determined as 24.6%.
Consider `OC[C@@H](O)[C@@H](O)[C@H](O)[C@@H](O)CO`, for which the max response in experiment [9] was -5.81% (inactive). Also, in experiment [6], the parasite growth remaining, % of DMSO control (lower = more inhibition) was 91.5%. In [8], this compound gave a growth, % of control of 70.6%.
As for `CCCCCCCN(CC)CCCC(O)c1ccc(NS(C)(=O)=O)cc1` (stereo not given), the max response in experiment [1] was -2.04% (inactive). This compound also showed a parasite growth, % of DMSO control in [5] of 58.8%. Also, the parasite growth remaining, % of DMSO control (lower = more inhibition) in experiment [6] was 83.7%. Moreover, the growth, % of control in [8] turned out to be 54%.
Turning to `Nc1ncn([C@@H]2O[C@H](CO)[C@@H](O)[C@@H]2O)c(=O)n1`, in experiment [2], the remaining parasite growth % (stronger effect = lower value) was determined as 96.3%. For the same compound, the activity, percent of control in experiment [3] stood at 90.8%. Moreover, the remaining proliferation (% of control), lower = more inhibition in experiment [4] turned out to be 89.3%. Moreover, the parasite growth, % of DMSO control in experiment [5] stood at 100%. In [6], this compound returned a parasite growth remaining, % of DMSO control (lower = more inhibition) of 95.9%. Besides, the parasite growth, % of control (lower = inhibition) in experiment [7] was 92.3%. Moreover, the growth, % of control in experiment [8] is 95%.
In experiment [2], `O=C(C[C@@H]1CC=CCCC(=O)O[C@H](c2ccccc2)CNC1=O)NCc1ccc(Cl)cc1` yielded a remaining parasite growth % (stronger effect = lower value) of 94.2%. Besides, in experiment [3], the activity, percent of control came out at 102%. Further, the remaining proliferation (% of control), lower = more inhibition in [4] came out at 71.1%. Also, the parasite growth, % of DMSO control in [5] turned out to be 62.4%. The parasite growth remaining, % of DMSO control (lower = more inhibition) in experiment [6] worked out at 96.1%. Moreover, the parasite growth, % of control (lower = inhibition) in [7] was 65.3%. The same compound displayed a growth, % of control in experiment [8] of 54.9%.
In [2], `CN(C)c1ccc2cc(C(=O)N[C@@H](CCCN=C(N)CCl)C(=O)NCc3ccccc3)ccc2c1` returned a remaining parasite growth % (stronger effect = lower value) of 6.68%. Further, the activity, percent of control in experiment [3] is 11.8%. The remaining proliferation (% of control), lower = more inhibition in [4] was -0.673%. The compound further gave a parasite growth, % of DMSO control in experiment [5] of 5.85%. Moreover, in experiment [6], the parasite growth remaining, % of DMSO control (lower = more inhibition) turned out to be 8.25%. Besides, the parasite growth, % of control (lower = inhibition) in experiment [7] was 9.19%. The growth, % of control in experiment [8] was determined as 9.16%.
Regarding `C=CC[C@@H]1C=C(C)C[C@H](C)C[C@H](OC)[C@H]2O[C@@](O)(C(=O)C(=O)N3CCCC[C@H]3C(=O)O[C@H](C(C)=C[C@@H]3CC[C@H](O)[C@H](OC)C3)[C@@H](C)[C@@H](O)CC1=O)[C@@H](C)C[C@@H]2OC`, the parasite growth, % of DMSO control in [5] was found to be 8.55%. The compound further returned a parasite growth remaining, % of DMSO control (lower = more inhibition) in [6] of 8.99%.
